Experiments:
Assay in all cases: DAPPL (digital affinity profiling via proximity ligation, sequencing); 10 mM Tris-HCl pH 7.5, 50 mM NaCl, 1 mM DTT, 4% glycerol, room temperature, 30 min; GST-TFs on glutathione beads, 16-mer random dsDNA library, 0.1% formaldehyde crosslink after washing; high values mean tight binding
FLI1 = biological target: T1, FLI1 (Homo sapiens, UniProt Q01543 1-452); conditions: protein: recombinant; tags: N-terminal GST; dsDNA, one strand shown
T1 sequence: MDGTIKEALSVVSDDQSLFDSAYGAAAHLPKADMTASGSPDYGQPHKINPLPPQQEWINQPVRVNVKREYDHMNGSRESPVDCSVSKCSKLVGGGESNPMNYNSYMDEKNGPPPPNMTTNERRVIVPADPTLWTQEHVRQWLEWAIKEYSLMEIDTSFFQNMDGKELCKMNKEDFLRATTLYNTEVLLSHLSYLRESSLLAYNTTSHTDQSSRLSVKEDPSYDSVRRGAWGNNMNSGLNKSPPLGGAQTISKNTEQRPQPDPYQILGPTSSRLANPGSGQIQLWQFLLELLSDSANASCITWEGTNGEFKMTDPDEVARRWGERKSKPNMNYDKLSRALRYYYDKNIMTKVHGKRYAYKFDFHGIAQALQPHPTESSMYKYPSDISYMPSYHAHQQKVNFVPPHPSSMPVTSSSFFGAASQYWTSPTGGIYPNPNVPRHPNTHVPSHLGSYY
Outline: (§1)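 Binding signal is given per hexamer as its read frequency for a factor divided by its frequency in the tag-only sample. GST-fused human transcription factors were expressed in yeast, captured on glutathione beads, barcoded with DNA and pooled with that sample, then incubated with 200 nmole of a 16-mer random double-stranded DNA library in Tris/NaCl/DTT/glycerol buffer for 30 min at room temperature. The pools were then washed, crosslinked, proximity-ligated, amplified by PCR and sequenced on an Illumina NextSeq500.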

ELK1 = biological target: T2, ELK1 (Homo sapiens, UniProt P19419 1-428); conditions: protein: recombinant; tags: N-terminal GST; dsDNA, one strand shown
T2 sequence: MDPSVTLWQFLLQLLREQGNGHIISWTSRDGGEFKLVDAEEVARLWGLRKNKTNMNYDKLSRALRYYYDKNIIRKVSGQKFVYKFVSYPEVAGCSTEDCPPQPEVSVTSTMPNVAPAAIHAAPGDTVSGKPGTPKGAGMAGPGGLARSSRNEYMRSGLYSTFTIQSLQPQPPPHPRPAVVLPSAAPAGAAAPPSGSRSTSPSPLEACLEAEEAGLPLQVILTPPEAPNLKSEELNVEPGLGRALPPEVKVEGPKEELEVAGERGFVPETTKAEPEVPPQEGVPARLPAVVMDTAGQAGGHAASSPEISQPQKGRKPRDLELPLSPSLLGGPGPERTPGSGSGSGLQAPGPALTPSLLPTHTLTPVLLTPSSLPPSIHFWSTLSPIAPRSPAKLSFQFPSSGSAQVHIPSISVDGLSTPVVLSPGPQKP
Outline: as §1

GABPA = biological target: T3, GABPA (Homo sapiens, UniProt Q06546 1-454); conditions: protein: recombinant; tags: N-terminal GST; dsDNA, one strand shown
T3 sequence: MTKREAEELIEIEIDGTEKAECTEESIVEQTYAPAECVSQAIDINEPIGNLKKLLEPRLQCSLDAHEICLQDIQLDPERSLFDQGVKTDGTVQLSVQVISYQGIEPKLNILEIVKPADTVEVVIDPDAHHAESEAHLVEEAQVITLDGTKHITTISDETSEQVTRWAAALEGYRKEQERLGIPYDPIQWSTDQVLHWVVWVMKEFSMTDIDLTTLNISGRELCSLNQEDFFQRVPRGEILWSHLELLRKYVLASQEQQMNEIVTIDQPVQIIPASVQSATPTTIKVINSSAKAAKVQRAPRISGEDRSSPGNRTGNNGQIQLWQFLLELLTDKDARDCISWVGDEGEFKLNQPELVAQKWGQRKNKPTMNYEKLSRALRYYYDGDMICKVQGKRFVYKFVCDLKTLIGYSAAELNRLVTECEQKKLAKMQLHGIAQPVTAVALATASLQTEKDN
Outline: as §1

ERG = biological target: T4, ERG (Homo sapiens, UniProt P11308 1-479); conditions: protein: recombinant; tags: N-terminal GST; dsDNA, one strand shown
T4 sequence: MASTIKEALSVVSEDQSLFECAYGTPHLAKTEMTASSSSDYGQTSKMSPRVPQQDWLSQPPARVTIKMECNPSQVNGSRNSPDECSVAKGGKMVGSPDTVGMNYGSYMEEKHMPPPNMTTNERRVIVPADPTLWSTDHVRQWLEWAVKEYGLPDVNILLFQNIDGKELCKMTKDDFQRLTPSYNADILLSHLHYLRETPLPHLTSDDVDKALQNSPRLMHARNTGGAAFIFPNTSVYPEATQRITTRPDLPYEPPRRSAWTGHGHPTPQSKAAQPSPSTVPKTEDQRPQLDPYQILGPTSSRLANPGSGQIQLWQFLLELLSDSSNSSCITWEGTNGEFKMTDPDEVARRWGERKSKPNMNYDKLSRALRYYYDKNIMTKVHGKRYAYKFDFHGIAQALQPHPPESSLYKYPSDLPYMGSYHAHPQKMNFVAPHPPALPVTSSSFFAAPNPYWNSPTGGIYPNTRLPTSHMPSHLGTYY
Outline: as §1

ELF1 = ELF1 (Homo sapiens, UniProt P32519 1-619); conditions: protein: recombinant; tags: N-terminal GST; dsDNA, one strand shown
Outline: as §1

EHF = biological target: T5, EHF (Homo sapiens, UniProt Q9NZC4 1-300); conditions: protein: recombinant; tags: N-terminal GST; dsDNA, one strand shown
T5 sequence: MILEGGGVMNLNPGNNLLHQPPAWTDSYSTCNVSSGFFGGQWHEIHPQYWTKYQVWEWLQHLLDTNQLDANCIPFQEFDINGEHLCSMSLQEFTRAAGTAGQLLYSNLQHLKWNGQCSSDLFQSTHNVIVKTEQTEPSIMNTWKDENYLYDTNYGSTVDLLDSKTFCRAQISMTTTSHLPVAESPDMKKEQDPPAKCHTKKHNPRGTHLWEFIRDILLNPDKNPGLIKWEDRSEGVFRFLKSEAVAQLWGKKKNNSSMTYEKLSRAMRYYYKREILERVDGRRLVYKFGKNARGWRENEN
Outline: as §1

SPI1 = SPI1 (Homo sapiens, UniProt P17947 1-270); conditions: protein: recombinant; tags: N-terminal GST; dsDNA, one strand shown
Outline: as §1

SPIB = SPIB (Homo sapiens, UniProt Q01892 1-262); conditions: protein: recombinant; tags: N-terminal GST; dsDNA, one strand shown
Outline: as §1

ELK3 = biological target: T6, ELK3 (Homo sapiens, UniProt P41970 1-407); conditions: protein: recombinant; tags: N-terminal GST; dsDNA, one strand shown
T6 sequence: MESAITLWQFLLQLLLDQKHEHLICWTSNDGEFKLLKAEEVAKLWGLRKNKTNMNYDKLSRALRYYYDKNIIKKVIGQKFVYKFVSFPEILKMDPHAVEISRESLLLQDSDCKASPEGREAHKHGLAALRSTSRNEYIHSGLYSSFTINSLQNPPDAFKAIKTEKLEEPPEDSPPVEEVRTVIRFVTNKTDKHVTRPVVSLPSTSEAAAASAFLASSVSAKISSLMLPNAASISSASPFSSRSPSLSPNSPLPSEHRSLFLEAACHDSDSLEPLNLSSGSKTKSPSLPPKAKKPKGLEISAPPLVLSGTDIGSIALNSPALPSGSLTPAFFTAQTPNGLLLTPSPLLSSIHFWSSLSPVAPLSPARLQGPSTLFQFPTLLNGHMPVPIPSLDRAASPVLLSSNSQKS
Outline: as §1

FEV = biological target: T7, FEV (Homo sapiens, UniProt Q99581 1-238); conditions: protein: recombinant; tags: N-terminal GST; dsDNA, one strand shown
T7 sequence: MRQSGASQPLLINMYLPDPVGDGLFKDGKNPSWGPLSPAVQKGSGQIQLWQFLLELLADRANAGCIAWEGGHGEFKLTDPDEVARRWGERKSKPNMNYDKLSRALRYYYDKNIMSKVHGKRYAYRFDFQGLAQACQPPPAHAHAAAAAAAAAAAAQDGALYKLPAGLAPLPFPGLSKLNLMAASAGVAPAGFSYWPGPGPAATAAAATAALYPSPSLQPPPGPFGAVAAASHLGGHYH
Outline: as §1

ETV5 = ETV5 (Homo sapiens, UniProt P41161 1-510); conditions: protein: recombinant; tags: N-terminal GST; dsDNA, one strand shown
Outline: as §1

HSF1 = HSF1 (Homo sapiens, UniProt Q00613 1-529); conditions: protein: recombinant; tags: N-terminal GST; chain copies: 3; dsDNA, one strand shown
Outline: as §1

SPIC = biological target: T8, SPIC (Homo sapiens, UniProt Q8N5J4 1-248); conditions: protein: recombinant; tags: N-terminal GST; dsDNA, one strand shown
T8 sequence: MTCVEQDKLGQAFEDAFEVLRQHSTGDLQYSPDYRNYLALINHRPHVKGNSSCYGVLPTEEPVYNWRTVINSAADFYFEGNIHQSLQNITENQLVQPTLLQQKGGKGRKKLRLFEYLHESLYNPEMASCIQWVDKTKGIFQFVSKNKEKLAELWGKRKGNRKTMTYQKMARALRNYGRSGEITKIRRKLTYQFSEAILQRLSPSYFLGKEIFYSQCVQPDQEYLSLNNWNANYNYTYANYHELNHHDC
Outline: as §1

ELF4 = ELF4 (Homo sapiens, UniProt Q99607 1-663); conditions: protein: recombinant; tags: N-terminal GST; dsDNA, one strand shown
Outline: as §1

ELK4 = biological target: T9, ELK4 (Homo sapiens, UniProt P28324-2 1-405); conditions: protein: recombinant; tags: N-terminal GST; dsDNA, one strand shown
T9 sequence: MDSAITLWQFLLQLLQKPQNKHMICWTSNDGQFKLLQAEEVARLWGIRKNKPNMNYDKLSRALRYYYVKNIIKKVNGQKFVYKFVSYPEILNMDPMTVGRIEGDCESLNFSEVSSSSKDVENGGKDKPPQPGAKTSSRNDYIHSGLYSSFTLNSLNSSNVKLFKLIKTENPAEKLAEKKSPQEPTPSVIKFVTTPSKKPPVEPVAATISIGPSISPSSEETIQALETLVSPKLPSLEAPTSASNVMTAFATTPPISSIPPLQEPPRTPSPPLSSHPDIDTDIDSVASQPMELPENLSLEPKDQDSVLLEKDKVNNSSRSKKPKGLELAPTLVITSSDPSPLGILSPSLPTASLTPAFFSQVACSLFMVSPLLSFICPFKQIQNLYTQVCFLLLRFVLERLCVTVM
Outline: as §1

ETV2 = biological target: T10, ETV2 (Homo sapiens, UniProt O00321 1-342); conditions: protein: recombinant; tags: N-terminal GST; dsDNA, one strand shown
T10 sequence: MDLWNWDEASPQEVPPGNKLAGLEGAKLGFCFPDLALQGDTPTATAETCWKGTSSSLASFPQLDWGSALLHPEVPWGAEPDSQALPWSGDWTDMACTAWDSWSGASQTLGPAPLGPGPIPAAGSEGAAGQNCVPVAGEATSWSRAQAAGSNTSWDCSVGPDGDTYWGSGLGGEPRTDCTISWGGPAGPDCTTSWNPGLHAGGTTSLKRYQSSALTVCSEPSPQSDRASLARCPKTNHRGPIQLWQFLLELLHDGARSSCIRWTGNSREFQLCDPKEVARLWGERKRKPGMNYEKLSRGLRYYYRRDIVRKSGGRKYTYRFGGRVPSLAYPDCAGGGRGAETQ
Outline: as §1

ELF3 = biological target: T11, ELF3 (Homo sapiens, UniProt P78545 1-371); conditions: protein: recombinant; tags: N-terminal GST; dsDNA, one strand shown
T11 sequence: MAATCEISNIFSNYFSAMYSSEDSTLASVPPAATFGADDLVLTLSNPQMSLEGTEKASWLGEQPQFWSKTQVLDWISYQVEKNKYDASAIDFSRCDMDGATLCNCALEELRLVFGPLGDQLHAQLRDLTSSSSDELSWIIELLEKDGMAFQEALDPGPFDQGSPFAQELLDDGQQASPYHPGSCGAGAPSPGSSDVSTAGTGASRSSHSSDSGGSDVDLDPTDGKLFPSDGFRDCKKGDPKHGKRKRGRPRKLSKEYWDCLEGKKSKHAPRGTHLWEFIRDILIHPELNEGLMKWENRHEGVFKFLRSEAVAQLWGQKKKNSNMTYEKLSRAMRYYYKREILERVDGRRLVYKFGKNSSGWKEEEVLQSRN
Outline: as §1

CRX = CRX (Homo sapiens, UniProt O43186 1-299); conditions: protein: recombinant; tags: N-terminal GST; dsDNA, one strand shown
Outline: as §1

ETV1 = ETV1 (Homo sapiens, UniProt P50549 1-477); conditions: protein: recombinant; tags: N-terminal GST; dsDNA, one strand shown
Outline: as §1

Chain of HSF1 (Q00613 whole entry): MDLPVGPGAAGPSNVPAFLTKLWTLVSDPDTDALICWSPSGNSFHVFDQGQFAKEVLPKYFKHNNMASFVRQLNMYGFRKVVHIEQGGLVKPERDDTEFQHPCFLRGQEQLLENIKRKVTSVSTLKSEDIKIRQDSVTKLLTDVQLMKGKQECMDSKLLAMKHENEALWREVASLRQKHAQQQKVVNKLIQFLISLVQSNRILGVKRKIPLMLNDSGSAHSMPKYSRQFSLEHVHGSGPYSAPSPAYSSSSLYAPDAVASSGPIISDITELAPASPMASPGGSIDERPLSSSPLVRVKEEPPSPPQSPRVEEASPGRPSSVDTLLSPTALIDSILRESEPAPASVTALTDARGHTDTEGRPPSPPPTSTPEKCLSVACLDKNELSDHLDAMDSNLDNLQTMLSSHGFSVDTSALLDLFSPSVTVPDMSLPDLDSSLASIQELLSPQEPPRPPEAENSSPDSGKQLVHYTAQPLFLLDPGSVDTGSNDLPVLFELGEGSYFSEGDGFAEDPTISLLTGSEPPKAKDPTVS
Chain of SPIB (Q01892 whole entry): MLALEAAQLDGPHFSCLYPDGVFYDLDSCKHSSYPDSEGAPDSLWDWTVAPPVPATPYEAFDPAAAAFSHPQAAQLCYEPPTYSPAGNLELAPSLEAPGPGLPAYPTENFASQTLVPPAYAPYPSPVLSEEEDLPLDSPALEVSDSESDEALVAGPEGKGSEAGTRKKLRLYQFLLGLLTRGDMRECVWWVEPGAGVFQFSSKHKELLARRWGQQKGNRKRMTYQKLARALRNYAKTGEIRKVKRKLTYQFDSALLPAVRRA
Chain of ETV5 (P41161 whole entry): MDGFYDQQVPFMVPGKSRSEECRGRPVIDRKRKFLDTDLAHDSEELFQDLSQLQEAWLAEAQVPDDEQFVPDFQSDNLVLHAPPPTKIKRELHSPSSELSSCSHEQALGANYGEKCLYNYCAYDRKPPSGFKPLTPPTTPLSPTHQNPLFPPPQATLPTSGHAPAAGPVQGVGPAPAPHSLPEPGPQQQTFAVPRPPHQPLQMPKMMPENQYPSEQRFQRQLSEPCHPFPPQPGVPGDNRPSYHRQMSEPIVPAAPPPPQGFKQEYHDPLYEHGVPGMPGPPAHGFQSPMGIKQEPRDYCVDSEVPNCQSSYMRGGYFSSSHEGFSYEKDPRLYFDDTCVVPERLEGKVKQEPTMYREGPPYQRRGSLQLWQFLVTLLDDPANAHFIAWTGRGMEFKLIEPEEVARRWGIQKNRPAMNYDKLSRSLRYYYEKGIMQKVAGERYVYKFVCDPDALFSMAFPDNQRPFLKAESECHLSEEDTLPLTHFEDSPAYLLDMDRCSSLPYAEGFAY
Chain of ELF4 (Q99607 whole entry): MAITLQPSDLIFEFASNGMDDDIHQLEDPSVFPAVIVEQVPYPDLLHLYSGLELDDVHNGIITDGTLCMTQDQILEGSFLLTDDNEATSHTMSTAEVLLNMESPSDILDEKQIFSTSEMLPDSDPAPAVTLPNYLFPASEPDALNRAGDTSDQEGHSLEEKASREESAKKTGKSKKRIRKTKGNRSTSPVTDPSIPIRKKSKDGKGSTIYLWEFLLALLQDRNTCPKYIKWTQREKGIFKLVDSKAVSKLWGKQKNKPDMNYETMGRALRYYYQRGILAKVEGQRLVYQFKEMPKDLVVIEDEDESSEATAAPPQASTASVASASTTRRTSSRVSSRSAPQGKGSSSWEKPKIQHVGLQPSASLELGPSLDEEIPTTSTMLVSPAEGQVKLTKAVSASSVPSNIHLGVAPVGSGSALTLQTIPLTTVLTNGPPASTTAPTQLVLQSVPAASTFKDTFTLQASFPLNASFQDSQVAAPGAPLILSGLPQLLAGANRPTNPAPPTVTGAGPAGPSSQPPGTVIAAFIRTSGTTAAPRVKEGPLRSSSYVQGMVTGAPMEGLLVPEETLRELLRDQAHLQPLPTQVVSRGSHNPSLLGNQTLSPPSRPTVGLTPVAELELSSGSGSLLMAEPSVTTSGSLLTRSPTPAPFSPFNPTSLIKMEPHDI
Chain of CRX (O43186 whole entry): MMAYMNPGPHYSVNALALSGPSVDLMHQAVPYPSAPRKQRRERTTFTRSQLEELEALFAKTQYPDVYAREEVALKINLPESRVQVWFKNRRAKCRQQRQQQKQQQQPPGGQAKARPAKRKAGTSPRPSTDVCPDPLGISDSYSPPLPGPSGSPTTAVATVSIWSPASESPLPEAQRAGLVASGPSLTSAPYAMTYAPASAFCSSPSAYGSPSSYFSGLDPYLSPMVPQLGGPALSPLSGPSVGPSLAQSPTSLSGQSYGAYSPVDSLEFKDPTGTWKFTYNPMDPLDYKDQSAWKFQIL
Chain of ETV1 (P50549 whole entry): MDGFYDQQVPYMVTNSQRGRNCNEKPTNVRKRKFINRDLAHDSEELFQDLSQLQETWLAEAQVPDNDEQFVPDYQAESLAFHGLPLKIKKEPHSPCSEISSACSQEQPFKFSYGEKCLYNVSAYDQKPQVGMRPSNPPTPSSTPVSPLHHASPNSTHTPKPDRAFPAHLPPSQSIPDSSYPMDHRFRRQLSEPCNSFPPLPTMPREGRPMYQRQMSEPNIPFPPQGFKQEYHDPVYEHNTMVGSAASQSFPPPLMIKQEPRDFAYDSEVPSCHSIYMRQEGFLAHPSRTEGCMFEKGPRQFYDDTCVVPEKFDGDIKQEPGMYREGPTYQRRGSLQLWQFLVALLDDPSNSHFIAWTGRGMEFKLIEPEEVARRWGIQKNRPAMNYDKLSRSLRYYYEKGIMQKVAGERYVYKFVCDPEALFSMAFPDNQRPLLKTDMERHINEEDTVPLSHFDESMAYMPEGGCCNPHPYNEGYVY
Chain of ELF1 (P32519 whole entry): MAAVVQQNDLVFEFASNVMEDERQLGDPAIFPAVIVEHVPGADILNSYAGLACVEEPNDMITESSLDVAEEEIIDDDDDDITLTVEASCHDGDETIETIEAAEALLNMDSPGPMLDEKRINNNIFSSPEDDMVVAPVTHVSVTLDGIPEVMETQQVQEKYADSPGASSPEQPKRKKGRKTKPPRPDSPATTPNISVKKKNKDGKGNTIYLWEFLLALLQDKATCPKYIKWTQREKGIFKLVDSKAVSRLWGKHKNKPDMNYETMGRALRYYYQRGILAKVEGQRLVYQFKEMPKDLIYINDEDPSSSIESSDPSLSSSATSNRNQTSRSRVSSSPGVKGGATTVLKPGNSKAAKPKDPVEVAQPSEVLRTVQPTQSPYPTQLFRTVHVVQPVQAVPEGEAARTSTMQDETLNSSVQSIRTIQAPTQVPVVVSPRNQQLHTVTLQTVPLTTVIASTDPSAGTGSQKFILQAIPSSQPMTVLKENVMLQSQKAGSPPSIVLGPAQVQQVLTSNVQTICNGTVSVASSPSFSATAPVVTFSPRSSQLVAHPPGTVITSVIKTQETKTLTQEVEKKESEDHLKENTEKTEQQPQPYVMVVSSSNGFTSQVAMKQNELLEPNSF

## TAATAC
FLI1
  binding signal: 1.11 fold enrichment (6-mer frequency, TF over GST control)
ELK1
  binding signal: 1.07 fold enrichment (6-mer frequency, TF over GST control)
GABPA
  binding signal: 1.04 fold enrichment (6-mer frequency, TF over GST control)
ERG
  binding signal: 1.09 fold enrichment (6-mer frequency, TF over GST control)
ELF1
  binding signal: 1.13 fold enrichment (6-mer frequency, TF over GST control)
EHF
  binding signal: 1.13 fold enrichment (6-mer frequency, TF over GST control)
SPI1
  binding signal: 1.05 fold enrichment (6-mer frequency, TF over GST control)
SPIB
  binding signal: 1.06 fold enrichment (6-mer frequency, TF over GST control)
ELK3
  binding signal: 1.04 fold enrichment (6-mer frequency, TF over GST control)
FEV
  binding signal: 1.12 fold enrichment (6-mer frequency, TF over GST control)
ETV5
  binding signal: 1.04 fold enrichment (6-mer frequency, TF over GST control)
HSF1
  binding signal: 1.63 fold enrichment (6-mer frequency, TF over GST control)
SPIC
  binding signal: 1.12 fold enrichment (6-mer frequency, TF over GST control)
ELF4
  binding signal: 1.14 fold enrichment (6-mer frequency, TF over GST control)
ELK4
  binding signal: 1.04 fold enrichment (6-mer frequency, TF over GST control)
ETV2
  binding signal: 1.16 fold enrichment (6-mer frequency, TF over GST control)
ELF3
  binding signal: 1.05 fold enrichment (6-mer frequency, TF over GST control)
CRX
  binding signal: 2.45 fold enrichment (6-mer frequency, TF over GST control)
ETV1
  binding signal: 1.11 fold enrichment (6-mer frequency, TF over GST control)

— PMC7862700, “An all-to-all approach to the identification of sequence-specific readers for epigenetic DNA modifications on cytosine”
